From the supplement of paper PMC10849652
Of roughly 7,900 targets only a part is listed; those with a hit were picked by preference. About 0.6% of all pairs of compound and target were hits.

Compound: Cc1cc(SCc2sc(-c3ccc(C(F)(F)F)cc3)nc2C)ccc1OCC(=O)O
Test: log2 fold change, soluble protein after heating vs DMSO (PISA); higher = thermal stabilisation; K562 cells, 10 uM, 30 min; active = over 0.2 and 3.5 SD of the protein, either way, in both replicates (recomputed)
In short: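 Thermal stability values are relative to control samples and come from duplicates. They are expressed as log2 fold changes. For measurement, K562 cells (2×10^6 cells/mL) received 10 μM compound for 30 min, and aliquots were heated for 3 min over 48°C-58°C, pooled, and extracted at 4°C in PBS with 0.5% NP-40. Soluble protein, the supernatant after 21,000xg for 90 min, was quantified by TMTpro 16plex LC-MS/MS with equalised channel sums.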

Sequence of UniProt Q9UKU0 (Q9UKU0 whole entry, looked up): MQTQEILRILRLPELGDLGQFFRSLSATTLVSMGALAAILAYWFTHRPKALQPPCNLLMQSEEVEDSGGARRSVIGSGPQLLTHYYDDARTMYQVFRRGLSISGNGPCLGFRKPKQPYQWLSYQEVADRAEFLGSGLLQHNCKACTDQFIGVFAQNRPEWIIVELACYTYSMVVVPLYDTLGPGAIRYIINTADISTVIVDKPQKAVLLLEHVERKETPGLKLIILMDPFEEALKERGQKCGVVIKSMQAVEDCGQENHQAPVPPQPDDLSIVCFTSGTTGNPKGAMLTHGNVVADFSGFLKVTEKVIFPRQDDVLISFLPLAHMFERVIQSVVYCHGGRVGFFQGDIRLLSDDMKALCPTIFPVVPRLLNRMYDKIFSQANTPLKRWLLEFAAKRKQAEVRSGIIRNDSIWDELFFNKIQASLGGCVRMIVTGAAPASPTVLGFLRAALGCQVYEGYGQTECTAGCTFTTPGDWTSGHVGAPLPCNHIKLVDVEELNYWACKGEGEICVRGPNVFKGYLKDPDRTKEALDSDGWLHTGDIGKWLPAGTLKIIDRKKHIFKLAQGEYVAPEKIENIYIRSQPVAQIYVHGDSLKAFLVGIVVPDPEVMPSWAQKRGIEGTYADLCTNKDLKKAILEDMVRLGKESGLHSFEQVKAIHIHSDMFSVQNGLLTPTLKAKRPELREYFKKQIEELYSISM
Sequence of UniProt Q8NFV4 (Q8NFV4 whole entry, looked up): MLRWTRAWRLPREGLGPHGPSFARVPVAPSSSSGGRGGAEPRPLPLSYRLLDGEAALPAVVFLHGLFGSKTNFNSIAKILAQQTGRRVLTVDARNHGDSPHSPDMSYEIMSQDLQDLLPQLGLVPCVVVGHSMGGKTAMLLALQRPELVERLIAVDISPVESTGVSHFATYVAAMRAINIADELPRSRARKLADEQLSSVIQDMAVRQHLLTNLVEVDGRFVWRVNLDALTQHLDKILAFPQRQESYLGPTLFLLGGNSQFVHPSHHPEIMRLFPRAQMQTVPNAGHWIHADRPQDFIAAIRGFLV
Sequence of UniProt P00966 (P00966 whole entry, looked up): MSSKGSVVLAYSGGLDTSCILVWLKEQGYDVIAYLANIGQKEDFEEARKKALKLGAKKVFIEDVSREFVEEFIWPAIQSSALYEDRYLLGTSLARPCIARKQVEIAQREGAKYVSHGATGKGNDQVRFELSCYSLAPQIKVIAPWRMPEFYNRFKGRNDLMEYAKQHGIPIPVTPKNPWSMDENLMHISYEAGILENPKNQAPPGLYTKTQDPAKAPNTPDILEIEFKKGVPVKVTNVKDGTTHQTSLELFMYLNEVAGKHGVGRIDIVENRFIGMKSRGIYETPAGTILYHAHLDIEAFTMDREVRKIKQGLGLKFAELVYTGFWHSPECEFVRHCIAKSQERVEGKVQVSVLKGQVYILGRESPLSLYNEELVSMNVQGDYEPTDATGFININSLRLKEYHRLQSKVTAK
Sequence of UniProt Q562R1 (Q562R1 whole entry, looked up): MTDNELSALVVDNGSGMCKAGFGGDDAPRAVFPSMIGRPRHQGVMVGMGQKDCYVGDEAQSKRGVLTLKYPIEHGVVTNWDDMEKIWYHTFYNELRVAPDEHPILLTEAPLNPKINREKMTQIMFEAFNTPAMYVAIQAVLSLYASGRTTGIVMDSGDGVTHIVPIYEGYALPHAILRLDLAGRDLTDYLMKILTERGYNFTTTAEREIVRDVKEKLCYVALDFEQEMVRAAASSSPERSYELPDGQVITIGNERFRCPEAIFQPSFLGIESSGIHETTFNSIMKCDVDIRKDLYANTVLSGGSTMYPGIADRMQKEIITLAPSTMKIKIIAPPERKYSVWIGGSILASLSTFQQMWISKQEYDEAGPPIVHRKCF
Sequence of UniProt P42331 (P42331 whole entry, looked up): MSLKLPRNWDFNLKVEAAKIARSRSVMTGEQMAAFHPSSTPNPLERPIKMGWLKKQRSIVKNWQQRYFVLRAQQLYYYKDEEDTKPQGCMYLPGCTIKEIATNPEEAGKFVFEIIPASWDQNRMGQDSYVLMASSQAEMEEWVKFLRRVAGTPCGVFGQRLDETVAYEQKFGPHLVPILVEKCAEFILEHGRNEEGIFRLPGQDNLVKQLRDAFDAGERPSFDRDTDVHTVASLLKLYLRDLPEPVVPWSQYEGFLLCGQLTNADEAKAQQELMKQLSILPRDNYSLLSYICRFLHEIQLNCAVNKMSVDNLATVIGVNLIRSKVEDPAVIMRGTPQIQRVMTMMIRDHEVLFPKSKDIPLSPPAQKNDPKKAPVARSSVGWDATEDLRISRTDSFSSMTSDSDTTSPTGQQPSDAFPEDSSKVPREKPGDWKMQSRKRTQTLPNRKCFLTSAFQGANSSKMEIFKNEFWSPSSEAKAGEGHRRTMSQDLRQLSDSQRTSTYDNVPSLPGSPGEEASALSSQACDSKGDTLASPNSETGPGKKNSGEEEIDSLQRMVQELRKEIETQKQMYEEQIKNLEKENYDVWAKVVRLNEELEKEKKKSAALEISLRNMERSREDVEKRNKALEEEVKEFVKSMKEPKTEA
Sequence of UniProt Q15059 (Q15059 whole entry, looked up): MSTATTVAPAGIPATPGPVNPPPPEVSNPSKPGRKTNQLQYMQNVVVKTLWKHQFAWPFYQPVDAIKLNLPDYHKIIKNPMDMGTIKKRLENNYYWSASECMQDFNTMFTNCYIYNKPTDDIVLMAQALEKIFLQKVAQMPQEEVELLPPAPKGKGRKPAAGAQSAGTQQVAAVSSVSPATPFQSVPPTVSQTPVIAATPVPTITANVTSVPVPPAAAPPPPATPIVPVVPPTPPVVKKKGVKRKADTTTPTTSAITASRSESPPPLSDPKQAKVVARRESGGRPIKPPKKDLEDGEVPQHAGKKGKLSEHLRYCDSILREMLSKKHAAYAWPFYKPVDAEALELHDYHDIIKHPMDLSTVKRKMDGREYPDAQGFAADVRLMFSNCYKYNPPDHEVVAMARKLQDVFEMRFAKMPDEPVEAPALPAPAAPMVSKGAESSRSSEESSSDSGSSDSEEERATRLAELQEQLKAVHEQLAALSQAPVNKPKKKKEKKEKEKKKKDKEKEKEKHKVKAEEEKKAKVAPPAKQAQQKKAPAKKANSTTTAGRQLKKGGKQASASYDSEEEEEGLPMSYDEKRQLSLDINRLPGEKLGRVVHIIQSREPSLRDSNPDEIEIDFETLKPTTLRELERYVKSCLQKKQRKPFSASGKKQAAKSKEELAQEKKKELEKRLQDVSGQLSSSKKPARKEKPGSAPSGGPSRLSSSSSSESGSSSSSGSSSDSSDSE
Sequence of UniProt Q9H7T9 (Q9H7T9 whole entry, looked up): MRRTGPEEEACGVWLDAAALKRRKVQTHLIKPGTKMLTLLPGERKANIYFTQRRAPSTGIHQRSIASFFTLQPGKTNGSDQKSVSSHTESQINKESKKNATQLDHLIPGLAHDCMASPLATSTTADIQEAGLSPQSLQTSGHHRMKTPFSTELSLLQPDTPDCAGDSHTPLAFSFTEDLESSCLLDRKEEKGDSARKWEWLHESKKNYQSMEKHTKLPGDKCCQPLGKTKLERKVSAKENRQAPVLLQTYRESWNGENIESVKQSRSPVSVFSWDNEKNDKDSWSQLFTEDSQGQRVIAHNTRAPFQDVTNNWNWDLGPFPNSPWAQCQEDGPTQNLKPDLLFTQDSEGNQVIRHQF
Sequence of UniProt Q96F25 (Q96F25 whole entry, looked up): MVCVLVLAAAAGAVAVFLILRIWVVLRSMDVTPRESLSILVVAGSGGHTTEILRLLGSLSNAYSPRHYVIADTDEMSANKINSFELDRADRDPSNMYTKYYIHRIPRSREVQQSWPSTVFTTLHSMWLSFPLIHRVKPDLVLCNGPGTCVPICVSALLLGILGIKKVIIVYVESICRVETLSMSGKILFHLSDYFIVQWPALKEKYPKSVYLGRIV
Sequence of UniProt Q8N5I2 (Q8N5I2 whole entry, looked up): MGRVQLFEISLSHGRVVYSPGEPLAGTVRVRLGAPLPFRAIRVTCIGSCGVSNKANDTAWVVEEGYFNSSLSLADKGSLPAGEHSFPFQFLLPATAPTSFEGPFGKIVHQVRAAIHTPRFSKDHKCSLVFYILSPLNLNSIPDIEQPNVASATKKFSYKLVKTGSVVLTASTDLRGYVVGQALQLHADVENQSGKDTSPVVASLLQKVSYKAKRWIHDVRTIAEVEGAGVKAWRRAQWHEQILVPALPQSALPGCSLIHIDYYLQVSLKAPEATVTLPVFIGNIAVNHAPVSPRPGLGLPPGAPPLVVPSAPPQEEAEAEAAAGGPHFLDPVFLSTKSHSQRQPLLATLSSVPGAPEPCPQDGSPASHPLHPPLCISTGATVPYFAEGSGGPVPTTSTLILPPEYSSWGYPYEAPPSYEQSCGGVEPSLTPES
Sequence of UniProt P49189 (P49189 whole entry, looked up): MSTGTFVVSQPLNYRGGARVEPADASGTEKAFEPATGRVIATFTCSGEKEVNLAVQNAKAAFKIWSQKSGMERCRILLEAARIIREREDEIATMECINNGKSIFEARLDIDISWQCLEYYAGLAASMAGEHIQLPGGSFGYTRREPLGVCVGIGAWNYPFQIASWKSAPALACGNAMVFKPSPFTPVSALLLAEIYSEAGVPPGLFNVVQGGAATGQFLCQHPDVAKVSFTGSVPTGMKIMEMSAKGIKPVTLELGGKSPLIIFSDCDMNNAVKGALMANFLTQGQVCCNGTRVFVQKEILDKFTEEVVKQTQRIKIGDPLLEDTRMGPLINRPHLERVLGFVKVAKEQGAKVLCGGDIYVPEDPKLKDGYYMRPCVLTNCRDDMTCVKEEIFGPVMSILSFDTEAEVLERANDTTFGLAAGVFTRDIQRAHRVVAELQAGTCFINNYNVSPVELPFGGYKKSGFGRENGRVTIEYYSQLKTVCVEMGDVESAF
Sequence of UniProt Q9HCU9 (Q9HCU9 whole entry, looked up): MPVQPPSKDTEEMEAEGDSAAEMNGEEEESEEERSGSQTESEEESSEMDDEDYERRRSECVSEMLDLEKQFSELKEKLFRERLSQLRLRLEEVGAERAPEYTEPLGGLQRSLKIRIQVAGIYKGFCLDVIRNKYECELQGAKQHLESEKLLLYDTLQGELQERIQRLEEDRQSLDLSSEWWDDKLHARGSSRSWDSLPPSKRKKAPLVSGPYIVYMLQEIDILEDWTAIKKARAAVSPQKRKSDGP

log2 fold change, inactive:
AARSD1 (UniProt Q9BTE6) 0.026, BDH2 (UniProt Q9BUT1) 0.067, AUH (UniProt Q13825) 0.135, ACVR1 (UniProt Q04771) -0.061, ARHGAP25 isoform 4 (UniProt P42331) 0.299, ALDH9A1 (UniProt P49189) 0.045, BRD4 (UniProt O60885) -0.044, ALG14 (UniProt Q96F25) -0.002, BSCL2 isoform 4 (UniProt Q96G97) 0.111, ARHGAP4 isoform 2 (UniProt P98171) 0.131, AUNIP isoform 2 (UniProt Q9H7T9) 0.056, ARRDC1 (UniProt Q8N5I2) -0.071, ABHD11 (UniProt Q8NFV4) -0.003, BRD3 (UniProt Q15059) -0.037, ATR (UniProt Q13535) 0.026, AURKA (UniProt O14965) -0.013, ACSL6 isoform 1 (UniProt Q9UKU0) 0.157, ASS1 (UniProt P00966) -0.062, BTBD6 (UniProt Q96KE9) -0.061, ACTBL2 (UniProt Q562R1) -0.299, BRMS1 (UniProt Q9HCU9) -0.046
